TDP1 cell noCPT: qHTS for Inhibitors of human tyrosyl-DNA phosphodiesterase 1 (TDP1): qHTS in cells in absence of CPT; DT40 Tdp1-/- hTDP1 cells, no CPT, ATP luminescence, 48 h; Potency, µM (series often up to 46.2 µM), without a hit: at the top dose activity change, negative = growth inhibition, most hits filed as inhibitors; 420,000 tested, 15% active; AID 686978, 2013; also: % is scaled to controls: 0 for no effect and ±100 for the full control effect; nearly all actives have a fitted effect of over 55% in size
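Camptothecin absent (DMSO only). Human TDP1-complemented DT40 knockout cells, 400 cells/well, 37 °C for minimum 48 hr; ATP measured via CellTiter-Glo, 30 min dark incubation, luminescence.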
HepG2 tox: HepG2 cytotoxicity, counter-screen for TGF-b inhibitors; HepG2 CAGA-GFP viability, ATP luminescence, 18 h; AID 588856; 410,000 tested, 0.76% active; Potency, µM (titrated, usually from 46.1 µM), for the others: top-dose activity change, negative = cytotoxicity, usual class: cytotoxic
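HepG2 CAGA-GFP cells (1000/well, DMEM with 1% FBS) received compound, then TGF-beta at 500 pg/mL final, and were incubated 18 hours at 37 degrees C. Viability was read by CellTiter-Glo luminescence. Media-only wells were set as complete cell-killing and DMSO as no toxicity.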
ATXN2 expr inh: reduces ATXN2 reporter expression in HEK-293 cells. Potency, µM (top dose mostly 57 µM), inactives show at the top dose activity change, negative = inhibition, most hits filed as inhibitors. AID 1745845. 360,000 tested, 0.72% active. HEK-293 ATXN2-luciferase reporter, luminescence, 24 h; also: % is scaled to controls: 0 for no effect and ±100 for the full control effect; nearly all actives have a fitted effect of over 55% in size
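qHTS (up to 57 uM final) was run with 24 h compound exposure of reporter cells at 37 °C. Each well was multiplexed: SteadyGlo luminescence measured ATXN2-luciferase expression after a fluorogenic Gly-Phe-AFC viability readout (25 uM final).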
TDP1 cell CPT: growth inhibition of DT40 Tdp1-/-;hTDP1 cells with camptothecin (screen for TDP1 inhibitors). 420,000 tested, 12% active. chicken DT40 Tdp1-/-;hTDP1 cells + 20 nM CPT, ATP luminescence, 48 h. AID 686979. Potency, µM (series often up to 46.2 µM), without a hit: top-dose activity change, negative = growth inhibition, usual class: inhibitors; also: % is scaled to controls: 0 for no effect and ±100 for the full control effect; nearly all actives have a fitted effect of over 55% in size
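Chicken DT40 Tdp1-/- cells stably complemented with human TDP1 were seeded at 400 cells/well in medium containing 20 nM camptothecin, exposed to pin-transferred compounds, and grown at 37 °C for at least 48 hr. Viability was read as ATP luminescence.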
TGFb inhibitor: inhibitors of TGF-b signaling | HepG2 CAGA-GFP TGF-b/SMAD3 reporter, GFP fluorescence, 18 h; TGF-beta stimulated, 500 pg/mL final | Potency, µM (series often up to 46.1 µM), inactives show top-dose activity, negative = inhibition, most hits filed as inhibitors | 410,000 tested, 1.2% active | AID 588855; also: % is scaled to controls: 0 for no effect and ±100 for the full control effect; nearly all actives have a fitted effect of over 65% in size
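HEPG2 CAGA-GFP reporter cells (1000/well, DMEM with 1% FBS) received compounds, then recombinant TGF-beta at 500 pg/mL final for 18 hours at 37 degrees C. Per-cell GFP summed per well was normalised to unstimulated and stimulated DMSO controls before curve fitting.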
S2 tox: cell viability loss in ATXN counter-screen | AID 651635 | S2 cells (HEK-293 line with an ATXN2-luciferase reporter) viability, CellTiter-Fluor protease fluorescence, 24 h | 400,000 tested, 0.49% active | Potency, µM (top dose mostly 56.7 µM), most hits filed as cytotoxic; also: nearly all actives have a fitted effect of over 40% in size
Starred values were filed as active, the others as inactive; i = inactive; ? = inconclusive; . = not tested or not shown. Compounds with a hit are over-represented: about 17% of the library has one in this group of screens. Calls follow the shape of the dose curve; as a rule, active = well fitted curve in the direction sought with a large enough effect; inconclusive = small, poorly fitted or top-dose-only effect, or another doubt; inactive = no such curve, though single readings can be large; an effect the other way counts as inactive or inconclusive. Potency is read from the fitted curve at half-maximal effect.

SMILES	TDP1 cell noCPT	HepG2 tox	ATXN2 expr inh	TDP1 cell CPT	TGFb inhibitor	S2 tox
CCOc1cc(C2c3c(-c4cc(C)ccc4O)n[nH]c3C(=O)N2CCCOC(C)C)ccc1O (stereo not given)	?	-13.3%	.	?	12.6µM*	.
CC(C)(C)n1nnnc1C(c1cccc(C#N)c1)N1CCN2CCCC2C1 (stereo not given)	-5.9%	5.5%	-1.0%	-1.6%	14.7%	i
CC(C)(C)C(=O)c1c(N)[nH]c(C(=O)c2ccccc2)c1-c1ccc(Cl)cc1	?	.	13.1%	?	.	i
O=C(NNc1c2ccccc2nc2ccccc12)c1ccc(Cl)cc1	11.6µM*	3.7%	-18.5%	?	-1.8%	?
COc1ccc(C2=NN(CN3C(=O)C(=O)c4ccccc43)C(c3ccc(C)cc3)C2)cc1 (stereo not given)	?	-18.6%	25.4%	18.4µM*	0.0%	i
O=C(CSc1nnc(SCc2ccc(Cl)cc2)s1)N/N=C/c1ccccc1C(=O)O	?	-9.0%	-12.3%	-16.4%	0.9%	i
O=C(COc1cccc2ccccc12)NNC(=O)CSCCO	-6.0%	2.2%	3.7%	11.4%	6.3%	?
Cc1ccc2nc(-c3ccccn3)c(N)n2c1	?	10µM*	0.0%	?	16.7%	i
CC1CCCCN1C(=O)c1cccc(NC2=C(Cl)C(=O)N(Cc3ccccc3)C2=O)c1 (stereo not given)	?	0.5%	.	?	?	i
CN1/C(=C\C=N\NC(=O)c2ccc(O)cc2)C(C)(C)c2ccccc21	18.4µM*	-32.6%	0.0%	20.6µM*	0.0%	?
CCCCCCN1CC(C(=O)OCC)C(=O)C1=O (stereo not given)	-13.6%	-2.0%	6.7%	-9.3%	?	i
Cn1cccc1C(=O)N1CCC2(CCCN(C(=O)Nc3cccc(C#N)c3)C2)CC1	-23.2%	.	.	-4.1%	.	.
Cc1ccc(-c2nnc(-c3ccccc3S(=O)(=O)Cc3ccc(Cl)cc3)o2)cc1	23.1µM*	6.2%	-14.0%	?	?	i
COc1ccccc1S(=O)(=O)N(C)C[C@H]1Oc2cc(C#CCC3CCCC3)ccc2S(=O)(=O)N([C@H](C)CO)C[C@H]1C	8.2µM*	-34.3%	?	13µM*	?	?
COc1ccc([N+](=O)[O-])cc1NC(=O)CSc1ccccc1	?	-3.5%	-2.5%	-19.5%	0.0%	i
CC(C)C[C@@H](CN1CCCC1CN1C(=S)NC[C@@H]1Cc1ccccc1)N1C[C@H](Cc2ccc(O)cc2)N(CC2CCCCC2)C1=S (stereo not given in full)	18.4µM*	.	-37.0%	?	.	?
O=C(c1cnn2c(C(F)(F)F)cc(-c3ccc(F)cc3)nc12)N1CCc2ccccc2C1	20.6µM*	11.6%	-24.5%	?	?	?
Cc1cc(=O)c(C(=O)Nc2cccc(N3CCCC3=O)c2)nn1-c1ccccc1F	-10.6%	-1.4%	-12.1%	9.5%	11.3%	i
O=c1c2ccccc2ncn1Cc1ccco1	-7.1%	-17.3%	1.7%	-25.0%	9.0%	i
CCCCN(C=O)c1c(CC)nc2c(OCCOc3ccccc3)cccn12	20.6µM*	-42.8%	?	?	?	?
Oc1ccc(/C=N/Nc2ncc(Br)cn2)c(O)c1	7.31µM*	3.8%	?	7.31µM*	-21.1%	i
Cc1ccc2oc(/N=C(\N)NC(=O)C(C)(C)C)nc2c1	?	-26.5%	-81.8%	?	0.0%	i

Screens: PubChem, National Center for Advancing Translational Sciences (NCATS)
